In publication PMC4336329 (PLoS ONE, 2015):
The whole screen tested about 310,000 compounds, of which about 14,000 (4.5%) showed an effect of 50% or more. The effect is printed as a negative number. What follows is part of a selection rich in strong results, with near analogues and random picks from the rest.

What follows are compounds tested against human ether-à-go-go-related gene (hERG) potassium channel (human, UniProt Q12809) (assay: primary screen, population patch clamp on CHO cells stably expressing hERG; higher = less effect of the substance).
human ether-à-go-go-related gene (hERG) potassium channel, sequence (Q12809 whole entry, looked up): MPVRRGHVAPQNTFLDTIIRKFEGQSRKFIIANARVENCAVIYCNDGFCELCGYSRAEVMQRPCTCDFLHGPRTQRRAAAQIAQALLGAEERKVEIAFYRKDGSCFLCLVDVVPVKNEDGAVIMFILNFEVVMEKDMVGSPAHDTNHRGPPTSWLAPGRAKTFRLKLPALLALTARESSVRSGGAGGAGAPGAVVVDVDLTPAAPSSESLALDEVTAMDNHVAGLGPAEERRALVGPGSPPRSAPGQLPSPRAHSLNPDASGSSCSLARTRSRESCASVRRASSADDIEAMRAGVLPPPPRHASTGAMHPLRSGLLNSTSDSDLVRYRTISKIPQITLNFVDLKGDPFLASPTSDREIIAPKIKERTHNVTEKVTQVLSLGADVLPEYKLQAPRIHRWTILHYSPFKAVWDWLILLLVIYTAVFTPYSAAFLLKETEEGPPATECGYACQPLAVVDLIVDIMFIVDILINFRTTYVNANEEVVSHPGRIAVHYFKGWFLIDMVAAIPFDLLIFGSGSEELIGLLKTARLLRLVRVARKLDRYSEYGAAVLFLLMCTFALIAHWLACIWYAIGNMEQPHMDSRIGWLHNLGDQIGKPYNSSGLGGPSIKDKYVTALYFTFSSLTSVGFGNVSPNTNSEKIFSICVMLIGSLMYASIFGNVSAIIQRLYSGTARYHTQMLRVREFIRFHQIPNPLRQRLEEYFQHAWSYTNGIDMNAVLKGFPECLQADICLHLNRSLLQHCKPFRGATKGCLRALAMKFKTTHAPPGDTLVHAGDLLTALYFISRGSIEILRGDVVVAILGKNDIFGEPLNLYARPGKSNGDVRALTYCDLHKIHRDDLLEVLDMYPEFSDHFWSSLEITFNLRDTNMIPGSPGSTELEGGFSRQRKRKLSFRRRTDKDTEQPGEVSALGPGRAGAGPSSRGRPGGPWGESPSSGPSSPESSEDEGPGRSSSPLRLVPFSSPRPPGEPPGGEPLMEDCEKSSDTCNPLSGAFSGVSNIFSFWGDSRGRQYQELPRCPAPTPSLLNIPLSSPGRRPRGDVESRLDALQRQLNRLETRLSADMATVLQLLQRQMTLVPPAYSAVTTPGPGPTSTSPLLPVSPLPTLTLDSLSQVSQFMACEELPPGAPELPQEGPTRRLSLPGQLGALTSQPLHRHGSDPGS
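Further: peak tail current of the secondary pulse compared with the same well before compound.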

Row | Structure (SMILES) | hERG current change (%, negative = inhibition) at 10uM
1 | C[C@H]1CN=C2N(CCNC(=O)CCC3CCCCC3)[C@H](Cc3ccc(O)cc3)CN21 | 9.65%
2 | Cc1ccc2nsnc2c1S(=O)(=O)Nc1cccc2nsnc12 | -0.692%
3 | CCn1cc(CNCc2cn(-c3ccccc3C)nc2-c2ccc(OC)c(F)c2)cn1 | -22%
4 | O=C(CCNC(=O)Cn1ccc2ccccc2c1=O)NCCN1CCN(c2ccccc2F)CC1 | 6.8%
5 | COC(=O)COc1ccc(C2Nc3c(Cl)ccc(C(=O)O)c3C3C=CCC32)cc1 (centres unmarked) | 12.9%
6 | Cc1cc(C)c2c(c1)/C(=N/NS(=O)(=O)c1ccccc1)CCC2 | 7.48%
7 | CC(C)(Oc1ccc(Cl)cc1)C(=O)NCCN1C(=O)S/C(=C/c2cccnc2)C1=O | -62.9%
8 | Cc1ccc(S(=O)(=O)NCc2ccco2)c(C)c1C | -4.4%
9 | CCCc1nc(SCc2cccnc2)c2c(=O)n(C)c(=O)n(C)c2n1 | -57.3%
10 | Cn1cc(CN2CCCC(CO)(Cc3cccc(Cl)c3)C2)cn1 (centres unmarked) | -17.1%
11 | Cc1cc(CNC(=O)c2cccc([N+](=O)[O-])c2)c2ccccc2n1 | 6.72%
12 | CN(CC(=O)NC1CCN(Cc2ccccc2)CC1)S(=O)(=O)c1ccc(Cl)s1 | -67.9%
13 | COc1ccc(/C=N/NC(=O)CNC(=O)C2COc3ccccc3O2)cc1OC (centres unmarked) | -15.7%
14 | COc1ccc(C(=O)C[n+]2cc(-c3ccc(OC)cc3)n3c2CCCC3)cc1.[Br-] | -10.1%
15 | O=C(NCc1ccc(F)cc1)C(=O)NCC1OCCN1C(=O)c1ccc(Cl)cc1 (centres unmarked) | -43.2%
16 | CS(=O)(=O)c1ccc(NCC2CCCO2)c([N+](=O)[O-])c1 (centres unmarked) | 9.48%
17 | CCOc1ccc(C(C)=O)cc1CSc1nnc(-c2ccncc2)n1CCOC | -0.498%
18 | O=C(Nc1ncc(Br)s1)C1CCCN1S(=O)(=O)c1cccc2cccnc12 (centres unmarked) | -3.36%
19 | Cc1sc2c(c1C)C(O)=C(C(=O)Nc1ccccc1)S(=O)(=O)N2C | 4.91%
20 | CCN(CC)CCCN(Cc1cc2cc(OC)ccc2[nH]c1=O)C(=O)Nc1ccc(F)cc1 | -69.9%
21 | CC(=O)C(=Nc1cccc(Cl)c1)NNc1ccccc1C | 8.82%
22 | Cc1cc(C)nc(SCc2ccc(C(=O)N/N=C/c3ccncc3)cc2)n1 | -50.5%
23 | CN(CC(=O)Nc1ccc(Cl)c(S(=O)(=O)N2CCOCC2)c1)C(=O)c1cccs1 | -44.2%
24 | O=C1CCC([N+](=O)[O-])C(C2CC=CCC2)N1 (centres unmarked) | 4.76%
25 | COc1ccc(S(=O)(=O)N2CCN(CCc3ccccc3)CC2)c(OC)c1 | -25.6%
26 | COc1ccccc1-c1nnc(SC(C(=O)c2c[nH]c3ccccc23)c2ccccc2)n1C (centres unmarked) | 20.8%
27 | CCOC(=O)CCNC(=O)N1CCC(CCOc2ccccc2)(C(=O)OCC)CC1 | -16.1%

Row | Structure (SMILES) | hERG current change (%, negative = inhibition) at 10uM
28 | O=C1CCc2cc(OCCCCc3nnnn3C3CCCCC3)ccc2N1 | -64.1%
29 | CCn1c(NCc2ccco2)nc2c1c(=O)n(C)c(=O)n2C | -10.7%
30 | CCN(CC)c1cc(Oc2ccccc2)ncn1 | -9.54%
31 | COC(=O)c1cc(CNC(=O)c2ccccc2Cl)ccc1OC | 0.487%
32 | CN(CC(=O)Nc1ccc(Cl)c(C(F)(F)F)c1)C(=O)CCN1C(=O)C2CCCCC2C1=O (centres unmarked) | -50.2%
33 | Cc1ccc(OCC(=O)NNC(=O)C2CCN(c3ncnc4sc(C)c(C)c34)CC2)cc1 | -50.7%
34 | Cc1ccc(NC(=S)N2CCC(N(C)CC3CCCO3)CC2)cc1 (centres unmarked) | -4.57%
35 | CCOC(=O)C1CCCN(C2CCN(Cc3nc(Cc4ccccc4)no3)CC2)C1 (centres unmarked) | -60.3%
36 | Cc1ccccc1-n1c(C)cc(/C=N/Nc2ccc([N+](=O)[O-])cn2)c1C | 17.4%
37 | COc1ccc(/C=C(\NC(=O)c2ccc(C)cc2)C(=O)N2CCCCC2)cc1 | -55.2%
38 | COc1ccc(/C=C(\NC(=O)c2ccco2)C(=O)NCCc2nc3ccccc3[nH]2)cc1 | -42.6%
39 | O=C(NCc1cccnc1)c1cc2nc(-c3ccc4c(c3)OCO4)cc(C(F)(F)F)n2n1 | 3.07%
40 | Cc1ccc(N2CC(C(=O)OCC(=O)C(C)(C)C)CC2=O)cc1 (centres unmarked) | -4.69%
41 | Clc1ccc2[nH]c3c(NCCN4CCOCC4)ncnc3c2c1 | -61.8%
42 | CCn1c(SCC(=O)Nc2ccc(F)cc2)nnc1C1CC1 | -0.652%
43 | COc1ccccc1Cn1c(-c2ccco2)nc2nc3ccccc3nc21 | -4.67%
44 | CCCNC(=O)c1ccc(N2CCC3(CC2)CC(c2cccc(Br)c2)=NO3)c(NC(=O)c2c(Cl)cccc2Cl)c1 | 5.92%
45 | Cc1nn2c3ccccc3n(CC(=O)c3cccs3)c2nc1=O | 1.78%
46 | O=C(NCc1ccc(F)cc1)C1Cc2ccccc2CN1C(=O)c1ccco1 (centres unmarked) | -42.1%
47 | Cc1ccc(C)c2c1N(Cc1ccccc1)C(=O)C21OCCO1 | -21.8%
48 | O=C(Nc1ccc([N+](=O)[O-])cc1)Nc1nc(-c2ccc(Cl)s2)cs1 | 25.7%
49 | Cc1nc(C)c(-c2ccc(SCc3cccc(F)c3)nn2)s1 | -50.6%
50 | CCn1c(=O)cc(SCC(=O)N2CCN(C)CC2)c2ccccc21 | 6.22%
51 | CCc1cc2c(N3CCN(C(=O)c4ccco4)CC3)ncnc2s1 | -77.7%
52 | CCOc1c2ccc(C(=O)NCc3ccc4c(c3)OCO4)cc2nn1C | 17.6%
53 | CCCCCCSc1cc(-c2nc3cnccn3c2NCc2ccccc2)ccc1OC.O=C(O)C(F)(F)F | 0.374%
